In the supplement of paper PMC12282887:
Where a name gives a salt, the structure may show the parent alone. ± gives the standard deviation of the averaged measurements.

System: E. coli BW25113 marRABp lux reporter
Test: promoter activity interaction Z-score (Lux/OD deviation from empty-vector control); higher = stronger promoter induction by the compound
Procedure: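 E. coli BW25113 (wild type or ΔmarA/ΔsoxS/Δrob) carrying pTU175 luxCDABE promoter reporters was grown in LB in 384-well plates at 37°C with each of 94 compounds at 4 two-fold concentrations, in biological duplicates. Luminescence and OD600 were read every 30 min for 12 h and integrated as AUC over 8 h (0-8 h WT, 1-9 h mutants). Lux AUC was divided by OD AUC; the interaction score is the residual of a Huber robust fit of each promoter against the empty-vector control, then Z-transformed per promoter.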

Cc1onc(-c2ccccc2)c1C(=O)N[C@@H]1C(=O)N2[C@@H]1SC(C)(C)[C@@H]2C(=O)O [Oxacillin]
promoter activity interaction Z-score (0.53 µg/ml, genetic background: wild type): -0.0416 ± 0.14
promoter activity interaction Z-score (0.53 µg/ml, genetic background: ΔmarA): -0.145 ± 0.48
promoter activity interaction Z-score (0.53 µg/ml, genetic background: Δrob): -0.0895 ± 0.14
promoter activity interaction Z-score (0.53 µg/ml, genetic background: ΔsoxS): 0.143 ± 0.032
promoter activity interaction Z-score (1.1 µg/ml, genetic background: wild type): 0.221 ± 0.0058
promoter activity interaction Z-score (1.1 µg/ml, genetic background: ΔmarA): 0.189 ± 0.3
promoter activity interaction Z-score (1.1 µg/ml, genetic background: Δrob): 0.0302 ± 0.28
promoter activity interaction Z-score (1.1 µg/ml, genetic background: ΔsoxS): 0.214 ± 0.17
promoter activity interaction Z-score (2.1 µg/ml, genetic background: wild type): -0.151 ± 0.12
promoter activity interaction Z-score (2.1 µg/ml, genetic background: ΔmarA): -0.0728 ± 0.16
promoter activity interaction Z-score (2.1 µg/ml, genetic background: Δrob): 0.0223 ± 0.02
promoter activity interaction Z-score (2.1 µg/ml, genetic background: ΔsoxS): 0.133 ± 0.06
promoter activity interaction Z-score (4.2 µg/ml, genetic background: wild type): 0.0879 ± 0.03
promoter activity interaction Z-score (4.2 µg/ml, genetic background: ΔmarA): 0.194 ± 0.076
promoter activity interaction Z-score (4.2 µg/ml, genetic background: Δrob): -0.03 ± 0.043
promoter activity interaction Z-score (4.2 µg/ml, genetic background: ΔsoxS): 0.211 ± 0.2

COc1ccc(C[C@H](N)C(=O)N[C@H]2[C@@H](O)[C@H](n3cnc4c(N(C)C)ncnc43)O[C@@H]2CO)cc1 [Puromycin]
promoter activity interaction Z-score (3.1 µg/ml, genetic background: wild type): 0.00293 ± 0.13
promoter activity interaction Z-score (3.1 µg/ml, genetic background: ΔmarA): 0.189 ± 0.15
promoter activity interaction Z-score (3.1 µg/ml, genetic background: Δrob): 0.309 ± 0.18
promoter activity interaction Z-score (3.1 µg/ml, genetic background: ΔsoxS): 0.0658 ± 0.096
promoter activity interaction Z-score (6.1 µg/ml, genetic background: wild type): 0.213 ± 0.31
promoter activity interaction Z-score (6.1 µg/ml, genetic background: ΔmarA): 0.623 ± 0.33
promoter activity interaction Z-score (6.1 µg/ml, genetic background: Δrob): 0.273 ± 0.14
promoter activity interaction Z-score (6.1 µg/ml, genetic background: ΔsoxS): 0.534 ± 0.15
promoter activity interaction Z-score (12.2 µg/ml, genetic background: wild type): 0.362 ± 0.15
promoter activity interaction Z-score (12.2 µg/ml, genetic background: ΔmarA): 0.61 ± 0.46
promoter activity interaction Z-score (12.2 µg/ml, genetic background: Δrob): 0.305 ± 0.046
promoter activity interaction Z-score (12.2 µg/ml, genetic background: ΔsoxS): 0.522 ± 0.076
promoter activity interaction Z-score (24.5 µg/ml, genetic background: wild type): 1.38 ± 0.23
promoter activity interaction Z-score (24.5 µg/ml, genetic background: Δrob): 2.58

O=C(O)COCCN1CCN(C(c2ccccc2)c2ccc(Cl)cc2)CC1 (stereo unspecified) [Cetirizine dihydrochloride]
promoter activity interaction Z-score (28.9 µg/ml, genetic background: wild type): -0.0717 ± 0.029
promoter activity interaction Z-score (28.9 µg/ml, genetic background: ΔmarA): 0.0437 ± 0.062
promoter activity interaction Z-score (28.9 µg/ml, genetic background: Δrob): 0.000338 ± 0.29
promoter activity interaction Z-score (28.9 µg/ml, genetic background: ΔsoxS): -0.0906 ± 0.0024
promoter activity interaction Z-score (57.7 µg/ml, genetic background: wild type): 0.151 ± 0.32
promoter activity interaction Z-score (57.7 µg/ml, genetic background: ΔmarA): -0.0182 ± 0.02
promoter activity interaction Z-score (57.7 µg/ml, genetic background: Δrob): -0.17 ± 0.18
promoter activity interaction Z-score (57.7 µg/ml, genetic background: ΔsoxS): -0.0648 ± 0.1
promoter activity interaction Z-score (115.5 µg/ml, genetic background: wild type): -0.301 ± 0.014
promoter activity interaction Z-score (115.5 µg/ml, genetic background: ΔmarA): -0.0679 ± 0.12
promoter activity interaction Z-score (115.5 µg/ml, genetic background: Δrob): -0.391 ± 0.15
promoter activity interaction Z-score (115.5 µg/ml, genetic background: ΔsoxS): -0.384 ± 0.18
promoter activity interaction Z-score (230.9 µg/ml, genetic background: wild type): -0.385 ± 0.034
promoter activity interaction Z-score (230.9 µg/ml, genetic background: ΔmarA): -0.279 ± 0.0034
promoter activity interaction Z-score (230.9 µg/ml, genetic background: Δrob): -0.565 ± 0.14
promoter activity interaction Z-score (230.9 µg/ml, genetic background: ΔsoxS): -0.389 ± 0.19
